Assay [1] concerns the target Nuclear receptor coactivator 3 (Homo sapiens) (UniProt Q9Y6Q9). Kind of assay: NCOA3 GAL4-fusion reporter inhibition – cell-based, luminescence, quadruplicate, confirmation (AID 588792;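 active = mean inhibition over 43.08%, the solvent-only control mean plus 3 SD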;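 note: 0% = DMSO treated cells and 100% = gossypol at 36 µM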). The note with it: HEK293 GAL4-SRC3 luciferase reporter, at 3.6 µM, active compounds read high. A general note: Reporter assays use an easily measured gene product as a stand-in for the process of interest.

Assay [2] deals with transactivating tegument protein VP16 (Human herpesvirus 1), Gal4-VP16 luciferase reporter. Kind of assay: repression of VP16-driven luciferase reporter – cell-based, luminescence, high throughput, counter-screen for SRC3 inhibitor project (AID 588794). The note with it: mammalian cells, at 3.6 µM, active compounds read high.
For assay [3], the target named is Nuclear receptor coactivator 1 (Homo sapiens) (UniProt Q15788). Kind of assay: NCOA1 GAL4-fusion reporter inhibition – cell-based, luminescence, quadruplicate, confirmation (AID 588820;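 active = mean inhibition above 46.68%, the untreated control wells mean plus 3 SD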;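 note: 0% = DMSO wells and 100% = gossypol 36 µM treated wells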). To be noted: HEK293 GAL4-SRC1 luciferase reporter, at 3.6 µM, active compounds read high.
The nature of assay [4]: repression of VP16-driven luciferase reporter – cell-based, luminescence, high throughput, counter-screen for SRC1 inhibitor project (AID 588824; in the data active = inhibition above about 25%). To be noted: cell-based VP16 transactivation luciferase luminescence; at 3.6 µM; active compounds read high.
Assay [5] is described as follows: StAR promoter reporter inhibitors, counter-screen for LRH-1 inverse agonist project, cell-based, luminescence, high throughput (AID 651611; in the data active = inhibition above about 28%). The note with it: StAR promoter luciferase reporter counterscreen, at 3.6 µM, active compounds read high. (Counterscreens check selectivity or assay interference.)
The target in assay [6] is Nuclear receptor subfamily 5 group A member 2 (Homo sapiens) (UniProt O00482). Kind of assay: NR5A2 activity suppression in reporter cells – cell-based, luminescence, confirmation (AID 651613; in the data active = inhibition above about 42%;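 note: HEK293T cells co-transfected with LRH-1 and StAR promoter luciferase reporter; 0% = vehicle wells and 100% = parental cells lacking receptor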). The note with it: cell-based LRH-1 luciferase reporter, inverse agonism; at 3.6 µM; active compounds read high.
In assay [7] the target is Steroidogenic factor 1 (Homo sapiens) (UniProt Q13285). Kind of assay: inverse agonism at SF1 nuclear receptor – cell-based, luminescence, high throughput, counter-screen for LRH-1 inverse agonist project (AID 651614; in the data active = inhibition above about 44%;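 note: cells cotransfected with StAR promoter reporter and SF1 expression vector; 0% = vehicle on cells with receptor and 100% = vehicle on cells lacking receptor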). The note with it: cell-based SF1 luciferase reporter, at 3.6 µM, active compounds read high.
Assay [8] can be described thus: compounds suppressing VP16-driven luciferase signal – cell-based, luminescence, high throughput, counter-screen for LRH-1 inverse agonist project (AID 651615; in the data active = inhibition above about 33%). The note with it: Gal4-VP16 luciferase reporter cells, at 3.6 µM, active compounds read high.
The test system of assay [9] is transactivating tegument protein VP16 (Human herpesvirus 1). Kind of assay: compounds suppressing VP16-driven luciferase signal – cell-based, luminescence, single concentration, counter-screen for SRC2 inhibitor project (AID 652007; in the data active = inhibition above about 36%). The note with it: cell-based VP16 transactivation luciferase reporter, at 8.9 µM, active compounds read high.
The target in assay [10] is Nuclear receptor coactivator 2 (Homo sapiens) (UniProt Q15596). Kind of assay: inhibition of GAL4-SRC2 driven luciferase expression – cell-based, luminescence, HEK293, triplicate, confirmation (AID 652008;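 active = mean inhibition above 46.5%, the solvent-only control mean plus 3 SD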;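 note: 0% = DMSO-treated cells and 100% = Gossypol at 36 µM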). The note with it: HEK293 GAL4-SRC2 luciferase reporter, at 8.9 µM, active compounds read high.
Assay [11] is described as follows: VP16-driven transactivation reporter suppression – cell-based, luminescence, HEK293, counter-screen for COUP-TFII antagonist project (AID 687007; in the data active = inhibition above about 13%). To be noted: HEK293 Gal4-VP16 luciferase reporter, at 8.5 µM, active compounds read high.
In assay [12] the target is COUP transcription factor 2 (Homo sapiens) (UniProt P24468). Kind of assay: retest of COUP-TFII reporter suppressors – cell-based, luciferase reporter, HEK293, triplicate, confirmation (AID 687008;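 active = mean inhibition over three repeats above a set limit taken from the earlier primary screen, cut at about 38% in these data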;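 note: 100% = cells given the luciferase reporter alone without the COUP-TF2 vector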). The note with it: HEK293 NGFI-A luciferase reporter, luminescence; at 8.5 µM; active compounds read high.

For six compounds, inhibition results are on record in PubChem BioAssay.

Values without a mark were called inactive. This is one part of the list. The source made the active and inactive calls. Cut-off read from the data, not from the text of the source, unless noted: active = inhibition above about 30%; inactive = the rest.

Nuclear receptor coactivator 2 (Homo sapiens), sequence (Q15596 whole entry, looked up, the tested form may be a part): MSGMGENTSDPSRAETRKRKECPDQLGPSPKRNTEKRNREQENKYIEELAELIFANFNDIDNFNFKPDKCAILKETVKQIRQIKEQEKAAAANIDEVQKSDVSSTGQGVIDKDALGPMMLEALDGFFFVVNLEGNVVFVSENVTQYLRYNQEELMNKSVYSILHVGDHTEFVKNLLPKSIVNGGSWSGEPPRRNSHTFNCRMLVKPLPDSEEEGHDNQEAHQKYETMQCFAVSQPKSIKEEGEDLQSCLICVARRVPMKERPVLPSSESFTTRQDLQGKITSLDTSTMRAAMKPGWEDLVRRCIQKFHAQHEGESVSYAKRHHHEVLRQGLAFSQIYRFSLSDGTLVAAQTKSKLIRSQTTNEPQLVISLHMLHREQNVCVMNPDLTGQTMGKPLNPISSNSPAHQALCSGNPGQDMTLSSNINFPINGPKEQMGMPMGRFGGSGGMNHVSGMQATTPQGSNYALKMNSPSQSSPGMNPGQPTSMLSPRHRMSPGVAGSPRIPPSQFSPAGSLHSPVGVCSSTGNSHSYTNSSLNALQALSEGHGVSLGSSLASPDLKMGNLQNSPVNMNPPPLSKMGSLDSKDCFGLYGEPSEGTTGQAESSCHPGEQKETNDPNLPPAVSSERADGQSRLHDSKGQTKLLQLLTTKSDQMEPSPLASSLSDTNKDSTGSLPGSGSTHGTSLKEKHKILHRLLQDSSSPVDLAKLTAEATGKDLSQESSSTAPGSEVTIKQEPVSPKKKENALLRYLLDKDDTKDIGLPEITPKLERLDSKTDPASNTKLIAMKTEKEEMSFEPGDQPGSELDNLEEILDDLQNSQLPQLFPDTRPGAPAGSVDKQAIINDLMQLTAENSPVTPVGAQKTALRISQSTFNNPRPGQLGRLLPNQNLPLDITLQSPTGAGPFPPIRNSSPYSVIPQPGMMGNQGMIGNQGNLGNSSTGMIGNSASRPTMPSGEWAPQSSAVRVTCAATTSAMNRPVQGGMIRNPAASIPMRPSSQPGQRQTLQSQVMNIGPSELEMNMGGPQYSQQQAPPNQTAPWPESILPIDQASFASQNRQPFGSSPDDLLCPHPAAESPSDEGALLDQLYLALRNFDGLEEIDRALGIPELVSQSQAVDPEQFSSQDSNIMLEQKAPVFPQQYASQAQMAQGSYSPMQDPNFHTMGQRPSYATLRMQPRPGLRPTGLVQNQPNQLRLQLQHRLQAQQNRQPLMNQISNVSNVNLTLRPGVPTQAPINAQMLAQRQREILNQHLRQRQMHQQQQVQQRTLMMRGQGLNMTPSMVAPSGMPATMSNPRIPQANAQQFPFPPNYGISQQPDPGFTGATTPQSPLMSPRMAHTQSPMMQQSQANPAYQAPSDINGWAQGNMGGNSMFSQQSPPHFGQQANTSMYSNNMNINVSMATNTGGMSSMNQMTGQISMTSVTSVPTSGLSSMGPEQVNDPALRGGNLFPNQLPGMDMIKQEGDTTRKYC
Nuclear receptor coactivator 3 (Homo sapiens), sequence (Q9Y6Q9 whole entry, looked up, the tested form may be a part): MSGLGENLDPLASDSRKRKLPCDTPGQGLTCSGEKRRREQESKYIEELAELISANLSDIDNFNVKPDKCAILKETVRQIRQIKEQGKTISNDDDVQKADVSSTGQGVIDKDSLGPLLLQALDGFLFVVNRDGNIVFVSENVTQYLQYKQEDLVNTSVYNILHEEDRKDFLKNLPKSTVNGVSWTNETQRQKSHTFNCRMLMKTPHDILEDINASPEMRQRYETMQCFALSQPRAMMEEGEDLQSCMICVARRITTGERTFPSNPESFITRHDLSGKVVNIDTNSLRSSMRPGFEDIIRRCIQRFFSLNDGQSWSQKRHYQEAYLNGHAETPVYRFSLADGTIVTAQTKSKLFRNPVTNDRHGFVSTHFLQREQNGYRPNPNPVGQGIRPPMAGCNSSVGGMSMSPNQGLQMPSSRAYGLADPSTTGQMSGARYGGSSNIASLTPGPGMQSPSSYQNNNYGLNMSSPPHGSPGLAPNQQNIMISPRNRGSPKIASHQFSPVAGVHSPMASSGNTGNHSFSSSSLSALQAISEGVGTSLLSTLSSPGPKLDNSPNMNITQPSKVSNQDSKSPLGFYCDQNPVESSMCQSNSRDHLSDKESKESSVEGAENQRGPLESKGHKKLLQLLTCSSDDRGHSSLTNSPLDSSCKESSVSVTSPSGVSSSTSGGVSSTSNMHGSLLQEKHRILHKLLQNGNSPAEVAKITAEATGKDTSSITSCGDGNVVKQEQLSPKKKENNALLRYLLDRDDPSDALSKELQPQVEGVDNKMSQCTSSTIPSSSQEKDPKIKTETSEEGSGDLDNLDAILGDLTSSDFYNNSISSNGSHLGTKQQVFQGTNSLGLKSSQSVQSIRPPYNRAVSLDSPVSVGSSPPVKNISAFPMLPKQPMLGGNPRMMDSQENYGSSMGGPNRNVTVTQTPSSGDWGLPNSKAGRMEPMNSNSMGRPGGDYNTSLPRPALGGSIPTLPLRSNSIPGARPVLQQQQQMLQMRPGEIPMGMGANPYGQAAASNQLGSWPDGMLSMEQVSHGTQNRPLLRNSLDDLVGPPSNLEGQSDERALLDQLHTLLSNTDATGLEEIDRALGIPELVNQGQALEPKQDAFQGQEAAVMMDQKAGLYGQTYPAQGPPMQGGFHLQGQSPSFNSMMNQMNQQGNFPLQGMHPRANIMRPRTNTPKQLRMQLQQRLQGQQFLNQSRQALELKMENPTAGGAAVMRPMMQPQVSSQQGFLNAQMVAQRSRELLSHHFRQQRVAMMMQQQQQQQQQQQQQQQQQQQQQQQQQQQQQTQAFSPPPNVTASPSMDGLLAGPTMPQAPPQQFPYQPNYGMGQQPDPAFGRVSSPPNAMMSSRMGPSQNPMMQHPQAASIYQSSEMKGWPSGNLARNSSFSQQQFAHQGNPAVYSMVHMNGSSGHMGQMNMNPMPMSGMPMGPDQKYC
Nuclear receptor coactivator 1 (Homo sapiens), sequence (Q15788 whole entry, looked up, the tested form may be a part): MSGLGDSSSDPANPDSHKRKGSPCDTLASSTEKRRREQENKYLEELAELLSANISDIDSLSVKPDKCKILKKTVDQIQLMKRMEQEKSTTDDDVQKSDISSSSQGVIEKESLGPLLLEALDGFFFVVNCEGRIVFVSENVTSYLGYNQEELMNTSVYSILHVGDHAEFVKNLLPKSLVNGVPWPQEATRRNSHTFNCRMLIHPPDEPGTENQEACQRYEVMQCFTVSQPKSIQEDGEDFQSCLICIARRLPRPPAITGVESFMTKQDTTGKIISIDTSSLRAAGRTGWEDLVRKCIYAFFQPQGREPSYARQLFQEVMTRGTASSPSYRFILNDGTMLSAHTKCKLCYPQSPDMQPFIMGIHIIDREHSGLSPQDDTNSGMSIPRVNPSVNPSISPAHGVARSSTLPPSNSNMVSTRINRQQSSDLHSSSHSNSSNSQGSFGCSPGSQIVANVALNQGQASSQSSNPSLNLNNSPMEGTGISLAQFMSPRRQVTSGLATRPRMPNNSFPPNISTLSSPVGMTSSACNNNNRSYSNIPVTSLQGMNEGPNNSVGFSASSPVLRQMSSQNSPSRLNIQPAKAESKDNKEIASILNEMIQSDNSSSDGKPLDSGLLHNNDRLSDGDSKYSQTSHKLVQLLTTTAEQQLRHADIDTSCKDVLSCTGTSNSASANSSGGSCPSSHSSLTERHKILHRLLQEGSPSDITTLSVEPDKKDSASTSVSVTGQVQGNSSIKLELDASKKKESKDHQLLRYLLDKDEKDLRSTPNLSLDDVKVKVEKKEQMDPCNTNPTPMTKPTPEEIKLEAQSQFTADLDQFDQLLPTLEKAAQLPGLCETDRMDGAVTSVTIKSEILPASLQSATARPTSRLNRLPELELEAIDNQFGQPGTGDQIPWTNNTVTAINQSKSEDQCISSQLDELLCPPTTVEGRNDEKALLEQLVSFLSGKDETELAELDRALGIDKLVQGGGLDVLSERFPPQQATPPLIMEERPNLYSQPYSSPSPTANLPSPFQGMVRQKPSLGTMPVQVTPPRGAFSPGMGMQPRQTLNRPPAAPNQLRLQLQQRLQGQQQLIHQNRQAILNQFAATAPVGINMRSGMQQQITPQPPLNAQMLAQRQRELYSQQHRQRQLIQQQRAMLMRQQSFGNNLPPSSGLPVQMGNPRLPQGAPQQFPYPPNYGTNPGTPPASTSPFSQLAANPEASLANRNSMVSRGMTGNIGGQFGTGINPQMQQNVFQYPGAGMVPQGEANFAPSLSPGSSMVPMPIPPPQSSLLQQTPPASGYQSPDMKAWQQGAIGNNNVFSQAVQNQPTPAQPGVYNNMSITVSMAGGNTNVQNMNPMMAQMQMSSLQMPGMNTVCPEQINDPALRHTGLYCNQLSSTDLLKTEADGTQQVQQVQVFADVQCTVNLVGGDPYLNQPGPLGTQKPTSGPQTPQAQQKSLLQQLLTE
Nuclear receptor subfamily 5 group A member 2 (Homo sapiens), sequence (O00482 whole entry, looked up): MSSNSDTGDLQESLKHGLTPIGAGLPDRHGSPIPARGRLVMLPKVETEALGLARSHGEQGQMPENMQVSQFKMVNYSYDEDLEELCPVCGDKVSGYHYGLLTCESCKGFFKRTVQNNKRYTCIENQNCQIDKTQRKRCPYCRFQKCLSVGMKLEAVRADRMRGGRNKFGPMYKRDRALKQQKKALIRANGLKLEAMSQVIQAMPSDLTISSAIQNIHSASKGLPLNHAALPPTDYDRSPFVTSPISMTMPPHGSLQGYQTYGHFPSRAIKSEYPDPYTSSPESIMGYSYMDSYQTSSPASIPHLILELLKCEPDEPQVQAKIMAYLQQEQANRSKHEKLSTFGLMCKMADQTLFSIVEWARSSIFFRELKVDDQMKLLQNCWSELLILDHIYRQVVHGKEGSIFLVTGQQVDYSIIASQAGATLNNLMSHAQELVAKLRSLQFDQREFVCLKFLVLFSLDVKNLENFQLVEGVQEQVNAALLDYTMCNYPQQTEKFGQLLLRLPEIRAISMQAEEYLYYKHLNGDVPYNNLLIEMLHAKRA

For `O=[N+]([O-])c1ccc(N(CCO)CCO)c2c1no[n+]2[O-]`, the inhibition (commonly the change of the read-out against control, counted positive when it falls) is 52.6% (active) in assay [1]; 27.8% in assay [2]; 29.1% in assay [3]; 14.5% in assay [4]; 70.7% (active) in [5]; 76.2% (active) in assay [6]. Further, the inhibition in [7] is 74.4% (active); in assay [8], 28.9%; in assay [9], 29.9%; in assay [10], 56.3% (active).

In the case of `O=C1NC2C(O)C(O)C(O)C(O)C2c2cc3c(c(O)c21)OCO3` (stereo not drawn), the inhibition in assay [1] was 97.3% (active); in assay [2] it was 96% (active); in [3], 93.4% (active); in assay [4], 95% (active); in [5], 96.4% (active); in assay [6], 109% (active). In addition, the inhibition in [7] was 97.7% (active); in assay [8], 98.6% (active); in assay [9], 79.7% (active); in [10], 75.7% (active).

Take `C=C1C(=O)OC2CC(C)C3C=CC(=O)C3(C)C(O)C12` (stereo not drawn): the inhibition in assay [1] was 38%; in assay [2], 90.7% (active); in assay [4], 90.6% (active); in assay [5], 62.5% (active); in assay [6], 88.6% (active); in assay [7] it was 90.1% (active). For the same compound, the inhibition in assay [8] was 91.2% (active).

As for `CCOc1ccc(-c2cc(C)[n+](CCN(CC)CC)c(-c3ccc(OCC)cc3)c2)cc1`, the inhibition is 68.1% (active) in assay [1]; 80.8% (active) in [2]; 67.7% (active) in assay [3]; 81.7% (active) in assay [4]; 73.6% (active) in assay [5]; 105% (active) in assay [6]. The inhibition is 93.8% (active) in assay [7], 90% (active) in assay [8], 19.5% (active) in assay [11] and 62% (active) in [12].

On to `CC12CCC(O)CC1CCC1C2CCC2(C)C(C3=CC(=O)OC3)CCC12O` (stereo not drawn), for which the inhibition in [1] is 97.6% (active); in assay [2] it was 87.9% (active); in assay [3], 70.6% (active); in assay [4] it was 87.4% (active); in assay [5], 95.7% (active); in [6], 110% (active). Also, the inhibition in assay [7] is 98.2% (active); in assay [8], 89% (active); in [9] it was 58.5% (active); in [10] it was 23.6%.

`COc1ccc2c(c1)[nH]c1c(C)nccc12`: the inhibition is 79% (active) in [1]; 48.6% (active) in [2]; 63.4% (active) in assay [3]; 51.4% (active) in assay [4]; 9.1% in assay [9]; 42.9% in assay [10].
